# Laboratory results reported in PMC4336329 (PLoS ONE, 2015).
# Hit rate of the full screen: of about 310,000 compounds, about 14,000 (4.5%) showed an effect of 50% or more. Effects have a minus sign here. Shown is part of a subset that was picked to be rich in strong results.
# Molecular target: human ether-à-go-go-related gene (hERG) potassium channel (human, UniProt Q12809)
# Assay: primary screen, population patch clamp on CHO cells stably expressing hERG; higher = less effect of the substance
# 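Note: peak tail current of the secondary pulse compared with the same well before compound.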
# human ether-à-go-go-related gene (hERG) potassium channel, sequence (Q12809 whole entry, looked up): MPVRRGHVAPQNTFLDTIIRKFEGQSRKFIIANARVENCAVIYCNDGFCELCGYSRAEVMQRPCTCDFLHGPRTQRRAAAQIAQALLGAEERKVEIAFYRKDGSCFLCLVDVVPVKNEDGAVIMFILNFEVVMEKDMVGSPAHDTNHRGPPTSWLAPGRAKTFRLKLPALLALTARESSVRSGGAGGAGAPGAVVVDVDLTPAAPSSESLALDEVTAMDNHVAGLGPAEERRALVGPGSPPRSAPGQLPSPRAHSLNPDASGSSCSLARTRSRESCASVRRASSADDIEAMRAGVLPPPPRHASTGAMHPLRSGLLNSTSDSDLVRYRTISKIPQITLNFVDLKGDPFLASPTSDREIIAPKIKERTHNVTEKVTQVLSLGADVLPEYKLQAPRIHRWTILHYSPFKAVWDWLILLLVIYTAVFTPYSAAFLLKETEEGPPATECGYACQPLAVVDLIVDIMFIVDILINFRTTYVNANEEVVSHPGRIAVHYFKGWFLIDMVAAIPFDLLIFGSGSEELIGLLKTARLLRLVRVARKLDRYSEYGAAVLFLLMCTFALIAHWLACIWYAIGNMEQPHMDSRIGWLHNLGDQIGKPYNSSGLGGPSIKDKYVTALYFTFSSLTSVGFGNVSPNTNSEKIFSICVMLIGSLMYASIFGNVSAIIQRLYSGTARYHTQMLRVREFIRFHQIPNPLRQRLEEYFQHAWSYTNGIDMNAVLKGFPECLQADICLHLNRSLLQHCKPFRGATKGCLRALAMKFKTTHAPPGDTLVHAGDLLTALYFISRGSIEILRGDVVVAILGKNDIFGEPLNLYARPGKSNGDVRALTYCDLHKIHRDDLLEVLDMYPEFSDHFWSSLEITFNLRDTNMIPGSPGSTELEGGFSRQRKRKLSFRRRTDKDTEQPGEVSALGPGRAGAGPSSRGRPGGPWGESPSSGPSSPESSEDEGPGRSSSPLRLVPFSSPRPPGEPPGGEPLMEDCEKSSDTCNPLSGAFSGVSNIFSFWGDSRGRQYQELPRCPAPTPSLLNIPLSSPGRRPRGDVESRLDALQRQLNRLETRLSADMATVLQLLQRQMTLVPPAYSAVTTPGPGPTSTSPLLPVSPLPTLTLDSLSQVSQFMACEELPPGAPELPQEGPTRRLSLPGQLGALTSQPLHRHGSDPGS
row,SMILES,"hERG current change (%, negative = inhibition) at 10uM [%]"
1,CN1CCCN(C(=O)c2cc(-c3ccc(Cl)c(Cl)c3Cl)nc3ccccc23)CC1.Cl,-69
2,Cc1ccc(NC(=O)C[n+]2cc(-c3ccccc3)n3c2CCC3)c(C)c1.[Cl-],-9.62
3,Cc1ccc(C(=O)Nc2ccc(C)c(S(=O)(=O)Nc3ccccc3Cl)c2)s1,-6.43
4,CSc1nnc(-c2ccc(S(=O)(=O)N3CCOCC3)cc2)n1C,-25
5,O=C(O)c1ccc(Br)c(S(=O)(=O)N2CCCC2)c1,9.91
6,Cc1nc(NCc2ccco2)c2c3c(sc2n1)CCC3,-24.3
7,N#CCc1c(C#N)c(N)nc(N2CCN(S(=O)(=O)c3ccccc3F)CC2)c1C#N,-9.75
8,O=C(O)c1cnc(-c2ccccc2)nc1Sc1ccccc1,14.2
9,O=C1C=C(c2ccccc2)C[C@@H](c2ccc3c(c2)OCO3)C1,-4.15
10,Cc1ccc2c(CN(C)Cc3cccc(Cl)c3)cc(=O)oc2c1C,12
11,O=C(c1ccccc1)N1CCN(c2ccc([N+](=O)[O-])cc2-n2cccc2)CC1,-54.5
12,C=CCOC(=O)C1=C(C)NC(=O)NC1c1ccc2c(c1)OCO2 (centres unmarked),-11.9
13,Cc1[nH]c2ccccc2c1C(=O)C(C)OC(=O)c1ccc(Cl)nc1 (centres unmarked),-12.9
14,Cc1ccc2c(c1)c1ncnc(N3CCc4ccccc4C3)c1n2C,0.68
15,COc1ccc(CN(C)C(=O)c2cc(S(=O)(=O)N3CCOCC3)ccc2N2CCCC2)cc1,-35.2
16,Cc1[nH][nH]c(=O)c1C=Nc1ccc(C(F)(F)F)cc1,17.4
17,Cc1ccc(CNC(=O)c2ccc3c(=O)n(CC4CCCO4)c(=S)[nH]c3c2)cc1 (centres unmarked),-9.6
18,Cc1ccc(C2=NN(CCC(=O)NCc3ccc4c(c3)OCO4)C(=O)CC2)cc1,-69.7
19,c1cnc2ccc(C(c3nnnn3C3CCCCC3)N3CCN4CCCC4C3)cc2c1 (centres unmarked),-109
20,Cc1cc(Cn2nnnc2-c2ccncc2)cc(C)c1O,6.54
21,O/N=C1/C2C3CC4C5C3C1C5C1(OCCO1)C42 (centres unmarked),4.44
22,COc1cccc(-c2nc(-c3ccccn3)no2)c1OC,0.968

row,SMILES,"hERG current change (%, negative = inhibition) at 10uM [%]"
1,O=C(Nc1ccccc1)N1CCC(c2nc(-c3ccc(S(=O)(=O)N4CCOCC4)cc3)no2)CC1,-4.94
2,COc1ccc(NC(=O)NCCCN2CCN(c3cc(C)ccc3C)CC2)cc1,-92.2
3,O=C(c1[nH]nc2c1CCc1ccccc1-2)N1CCN(Cc2ccc3c(c2)OCO3)CC1,-26.9
4,O=C(c1cc(F)cc2c1OCOC2)N1CCN(c2ccc(F)cc2)CC1,-16
5,COc1ccccc1N1CCN(CCc2ccccc2)CC1,-59.4
6,COc1ccc(NC(=O)c2ccccc2NC(=O)c2ccco2)cc1,18.5
7,Cc1ccc(C)c(N2CCN(CCCNC(=O)Cn3cccc3C(=O)c3ccccc3)CC2)c1,-87.2
8,O=C(Cn1cnc2c(NC(=O)OCc3ccccc3)ncnc21)NCCN1CCOCC1,1.26
9,CC(C)NCC(O)COc1ccc(Br)cc1.Cl (centres unmarked),-30.3
10,O=C(CN1CCC(NC(=O)c2ccccc2)CC1)NCc1ccccc1F,-20.6
11,COc1ccc(C(=O)/C=C/Nc2cc(C)on2)cc1,3.9
12,O=C(COc1coc(CN2CCc3ccccc3C2)cc1=O)Nc1ccc([N+](=O)[O-])cc1,-31.7
13,Cc1c(-c2ccncc2)oc2ccc(Br)cc2c1=O,-41.2
14,CCOC(=O)c1cc(C#N)c(N2CCNCC2)nc1C(F)(F)F,-12.3
15,COCCn1nnnc1C(c1ccc(OC)cc1OC)N1CCN(c2ccccc2F)CC1.Cl (centres unmarked),-9.23
16,Cl.OCCN1CCN(CC/C=C2/c3ccccc3Sc3ccc(Cl)cc32)CC1,-68.8
17,Cc1ccc(N2C(=O)C3C4C=CC(CC4)C3C2=O)cc1Br (centres unmarked),15.4
18,Cc1cc(-c2ccc(N3CCOCC3)cc2)nc2ccccc12.Cl,3.53
19,COC(=O)CCNCCSc1nnc(-c2ccco2)n1Cc1ccccc1.O=C(O)C(=O)O,-64.5
20,O=C(N/N=C/c1ccc(Cl)cc1Cl)c1cccc(F)c1,-10.5
21,O=C(O)C(=O)O.O=S(=O)(c1ccc(Cl)cc1)N1CCC(N2CCOCC2)CC1,-11.5
22,CCN(Cc1ccccc1)S(=O)(=O)c1ccc(C(=O)N(CCCN(C)C)c2nc3c(C)c(C)ccc3s2)cc1.Cl,-3.58
